The target in the assay is Eukaryotic translation initiation factor 4H (Homo sapiens) (UniProt Q15056). Description: eIF4H binding inhibition – biochemical, uHTS, fluorescence polarization, translation initiation inhibitor project, primary screen (AID 2012).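 Also: calls also rest on retests at 20 µM and on dose response follow-up.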 The conditions noted are these: eIF4H fluorescence polarization binding assay, stronger effect = higher value. (In fluorescence polarisation assays a small probe gives low polarisation when free and higher when bound to something large.)

Screen size: about 290,000 compounds; about 2,700 (0.93%) were called active. No rule for the calls is given here. The full list was thinned out, with actives kept by preference.

Usually inhibition stands for the change of the read-out against control, counted positive when it falls. Take `O=C(CSCc1ccccc1)N1CCc2ccccc21`: where the note is “at 35 µM”, the inhibition was 2.4% (inactive).
`CSCCC(NS(=O)(=O)c1ccccc1F)C(=O)N1CC=C(c2ccccc2)CC1` (configuration not stated): the inhibition (at 35 µM) is 0% (inactive).
Still for that read-out and setting: the figure for `COc1cc(/C=N\Nc2ccc([N+](=O)[O-])cn2)ccc1OCC(=O)O` is -3.4% (inactive); for `O=c1nc2s/c(=C\c3ccco3)c(=O)n2nc1Cc1ccccc1` it is 96.4% (active).
As for `CCOc1cc(/C=C2\SC(N3CCCC(C)C3)=NC2=O)ccc1O` (configuration not stated), the inhibition (at 35 µM) was 1.3% (inactive).
Still for that read-out and setting: to `Cc1ccccc1CN1CCC(C(=O)Nc2ccc(Oc3cccnc3)cc2)CC1` belongs -4.5% (inactive); to `O=C1CCCC2=C1C(c1cccs1)CC(=O)N2c1ccc(F)cc1` (configuration not stated), -3.5% (inactive).
As for `COc1ccc(-c2csc(Cc3nc(O)cs3)n2)cc1`, the inhibition reads like this: (at 35 µM) 20.3% (active); (confirmation average, at 20 µM) 82.6%.
Turning to `CCCC(=O)N1CCc2[nH]c3ccccc3c2C1`, where the note is “at 35 µM”, the inhibition is -0.2% (inactive).
With `CCOC(=O)CNC(=O)CSc1nc2cccnc2n1CC`, the inhibition (at 35 µM) is 5.8% (inactive).
For the compound `CCOc1ccc(N(CC(=O)NCCOc2ccccc2OC)S(=O)(=O)c2ccccc2)cc1`, the inhibition (at 35 µM) is -3.8% (inactive).
Same read-out and setting: to `COc1ccc(-c2nc3n(c(=O)c2C#N)CCS3)c(OC)c1` belongs 5.3% (inactive).
Still for that read-out and setting: the figure for `CCN(CC(=O)NCc1cccs1)C(=O)c1ccccc1F` is -2.7% (inactive).
Regarding `CCC(C)(C)NC(=O)C(c1ccc(O)cc1)N(Cc1ccco1)C(=O)CCC(=O)Nc1ccccn1` (configuration not stated), for the setting “at 35 µM”, the inhibition is -7% (inactive).
Same read-out and setting: the figure for `Cc1nc2nc(SCC(=O)NCc3ccco3)nn2c(C)c1Cc1ccccc1` is 3.5% (inactive); for `COc1ccc(OC)c(-n2c(-c3ccn[nH]3)n[nH]c2=S)c1` it is -6% (inactive).
As for `CCOc1ccc(-c2n[nH]c(=S)n2/N=C/c2cc3c(cc2[N+](=O)[O-])OCO3)cc1`, the inhibition by setting is: (at 35 µM) 86.2% (active); (confirmation average, at 20 µM) 80.4%.
On to `O=C(c1ccc[nH]c1=S)N1CCN(S(=O)(=O)c2ccc(Br)cc2Cl)CC1`, for which the inhibition (at 35 µM) was -10.2% (inactive).
Same read-out and setting: the figure for `CCC(=O)N1CCCc2ccccc21` is 100% (active); for `Cc1cc([N+](=O)[O-])ccc1NC(=O)C1CCCO1` (configuration not stated) it is -1.7% (inactive).
On the same count and under the same terms, the figure for `COC(=O)c1cnn2c(C(F)(F)F)cc(-c3ccco3)nc12` is -0.4% (inactive).
Same read-out and setting: the figure for `O=C1c2ccccc2C(=O)N1CCOc1ccc(F)cc1` is 0.9% (inactive); for `O=C(Nc1nnc(S(=O)(=O)N2CCCCCC2)s1)c1cccc(Br)c1` it is -8.4% (inactive).
Take `COCCNC(=O)c1ccccc1NS(=O)(=O)c1ccc(C)c([N+](=O)[O-])c1`: the inhibition (at 35 µM) is 9.2% (inactive).
`O=C(O)c1cc(S(=O)(=O)NC2CCCc3ccccc32)ccc1O` (configuration not stated): for the setting “at 35 µM”, the inhibition was -2.4% (inactive).
The same measure, in the same setting: the figure for `Cc1nc(C)c(-c2nnc(-c3cccc(S(=O)(=O)N(C)C)c3)o2)cc1C(=O)NN` is -1.3% (inactive); for `Cc1ccc(S(=O)(=O)N(CC(=O)Nc2cccnc2)c2ccc(Br)cc2)cc1` it is 2% (inactive).
With `Cc1ccc(C2Nc3cccc4cccc(c34)N2)cc1`, the inhibition (at 35 µM) was 41% (inactive).
Turning to `COc1ccc(-c2csc(Nc3ccc(O)cc3)n2)cc1`, the inhibition (at 35 µM) was 9.7% (inactive).
Regarding `S=C(NCCc1ccccc1)N1CCn2cccc2C1c1ccncc1` (configuration not stated), the inhibition (at 35 µM) is 8.3% (inactive).
Still for that read-out and setting: the figure for `Cc1cc(=O)oc(C)c1C(=O)Nc1cnc2ccccc2c1` is 78.6% (active).
Regarding `Cc1cccnc1CC(C)NC(=O)c1cc(COc2cncc(Cl)c2)on1` (configuration not stated), the inhibition (at 35 µM) is -1% (inactive).
On the same count and under the same terms, to `COc1ccccc1CNC(=O)COc1ccc(C)nc1[N+](=O)[O-]` belongs -3.5% (inactive); to `O=C(c1cccs1)N(C(=O)c1cccs1)c1ccccn1`, -8.6% (inactive); to `CCc1ccccc1S(=O)(=O)Cc1ccc(C(=O)NCCc2ccccc2)o1`, -13% (inactive).
`CCN(CC)S(=O)(=O)c1ccc(-c2cn3ccc(C)cc3n2)cc1`: the inhibition (at 35 µM) is 1.1% (inactive).
The same measure, in the same setting: to `Cc1cccc(NC(=O)CN2C(=O)c3ccccc3C2=O)c1C` belongs 9.4% (inactive); to `COc1cccc(CNS(=O)(=O)c2csc(C(N)=O)c2)c1`, 5.7% (inactive); to `CCOc1ccc(N(C)S(=O)(=O)c2cnc[nH]2)cc1`, -1% (inactive).
Consider `Cn1c(=O)[nH]c(=O)c2c1nc(N1CCN(C(c3ccccc3)c3ccccc3)CC1)n2CCO`, for which, for the setting “at 35 µM”, the inhibition was 0.3% (inactive).
Same read-out and setting: the figure for `Cc1cc(=O)n2[nH]c(-c3cccc(Cl)c3)cc2n1` is -7.1% (inactive); for `CCOC(=O)N1CC=C2C(C#N)=C(N)C(C#N)(C#N)[C@H](c3cccs3)[C@H]2C1` it is 63.3% (active).
Consider `CCN(CC)CCOc1ccc2c(c1)C(=NNC(=O)c1ccccn1)c1cc(OCCN(CC)CC)ccc1-2`, for which the inhibition was -3% (active) (at 35 µM) and 83.6% (confirmation average, at 20 µM).
With `CC(=O)Nc1ccc(/C=N/Nc2ccc(C(=O)c3c(C)cc4ccccn34)cc2[N+](=O)[O-])cc1`, the inhibition (at 35 µM) was 8.5% (inactive).
For `COC(=O)c1sccc1NC(=O)COc1ccc(Cl)cc1`, the inhibition is -2% (active) (at 35 µM) and 90% (confirmation average, at 20 µM).
On to `COc1ccc(NS(=O)(=O)c2ccc(F)cc2F)cn1`, for which the inhibition (at 35 µM) was 65.2% (active).
For the compound `CCNCc1cc2cc(C)ccc2[nH]c1=O`, under “at 35 µM”, the inhibition is 24% (inactive).
On to `NC(=O)c1ccc(Nc2ccc3nonc3c2[N+](=O)[O-])cc1`, for which the inhibition (at 35 µM) was -14.2% (inactive).

The values above are taken from PubChem BioAssay AID2012 (Sanford-Burnham Center for Chemical Genomics, 2009).
